The full list was thinned out, with hits kept by preference.
GluA2 TARP mod: modulators of AMPA receptor GluA2-stargazin complexes. O88602+P19491. HEK293 GluA2+stargazin, membrane potential dye (FDSS), glutamate EC50; hits were called plate by plate, in both directions. calls only at 30 µM. 40,000 compounds, 3.5% hits;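 active = any of four per-well response measures lying three or more SD from its plate-wide compound average, in either direction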
GIRK2 activator: Activators of human GIRK2-containing channels. HEK293 GIRK2/NPY4 cells, thallium flux fluorescence. activation (% efficacy), % for hits at 37.5 µM. P48051. 34,000 tested, under 10 active. AID 1259324;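 active = primary screen hit, no activity in plain HEK293 cells, and in GIRK2-only cells above 5% efficacy rising with concentration; inactive = the rest, including fluorescent compounds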;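 note: efficacy is normalized control-subtracted fluorescence 15 s after thallium addition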
Target sequence (P48051 whole entry, looked up): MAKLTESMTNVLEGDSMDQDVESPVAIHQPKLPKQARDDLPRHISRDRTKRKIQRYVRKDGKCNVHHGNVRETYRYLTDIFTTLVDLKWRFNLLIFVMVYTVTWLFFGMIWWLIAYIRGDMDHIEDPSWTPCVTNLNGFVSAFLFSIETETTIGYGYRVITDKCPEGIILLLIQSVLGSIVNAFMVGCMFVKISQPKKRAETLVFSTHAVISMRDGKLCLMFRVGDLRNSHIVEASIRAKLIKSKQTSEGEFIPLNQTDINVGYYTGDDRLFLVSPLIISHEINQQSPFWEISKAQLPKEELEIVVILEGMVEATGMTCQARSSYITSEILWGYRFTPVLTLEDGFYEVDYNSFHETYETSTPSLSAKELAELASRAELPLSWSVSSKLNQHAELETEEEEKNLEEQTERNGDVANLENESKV
Calls only; n = inactive; x = no result shown; + = active, no number; ! = a repeat was not active.

SMILES	GluA2 TARP mod	GIRK2 activator
CCOCCn1c(N2CCN(CC)CC2)nc2c1c(=O)[nH]c(=O)n2C	n	x
COCC(=O)N1CCCc2ccc(NC(=O)c3cn(C)nc3OC)cc21	n	n
Cc1ccc([N+](=O)[O-])cc1NC(=O)C(=O)NCc1cccnc1	n	x
COc1ccc(NC(=O)Cn2c(=O)n(C(C)C)c(=O)c3nscc32)cc1Cl	n	n
O=C(Cc1cccs1)N1CCN(c2ccc(-c3ccc4c(c3)OCO4)nn2)CC1	n	n
O=C(CC1Nc2cccc3cccc(c23)NC1=O)Nc1cccc(C(F)(F)F)c1 (stereo not given)	+	x
c1ccn2cc(C34CC5CC(CC(C5)C3)C4)nc2c1	+	x
CCC(=O)N1c2ccccc2NC2=C(C(=O)CC(C)(C)C2)C1c1ccc(OCc2ccccc2)cc1 (stereo not given)	+	x
COC(=O)C1=CN(C)C=C(C(=O)OC)C1c1cc2c(cc1Br)OCO2	n	x
C/C(Cl)=C\Cn1c(NCc2ccco2)nc2c1c(=O)n(C)c(=O)n2C	n	x
O=C(Nc1cccc(Cl)c1)Nc1cccc(-c2cnc3n2CCC3)c1	n	n
Cc1ccc(Cc2cnc(NC(=O)/C=C3\SC(=O)NC3=O)s2)cc1	n	x
Cc1nc(NCCNS(=O)(=O)c2ccc(C(F)(F)F)cc2)cc(N2CCCC2)n1	x	n
O=C(NCC(F)(F)F)c1ccc(N2CCC(Cc3ccccc3)CC2)nn1	+	n
O=C(NCC(c1cccs1)N1CCOCC1)c1ccc2ccccc2c1 (stereo not given)	n	n
COc1ccc(-c2csc(-n3nc(C)cc3NC(=O)C(C)Oc3ccccc3)n2)cc1OC (stereo not given)	n	n
CCCC(=O)Nc1ccc(S(=O)(=O)N2CCN(c3ccc4nnc(C)n4n3)CC2)cc1	+	n
CCN(CC)C(=O)CCCCCn1c(=S)[nH]c2ccccc2c1=O	+	x
CCOc1ccc2ccccc2c1C(=O)NCCc1ccsc1	+	n
Cc1ccc(S(=O)(=O)Nc2ccc3c(c2)N(S(=O)(=O)c2ccc(C)cc2)CCC3)cc1	n	n
O=C(C1CC1)N1CCc2ccc(NS(=O)(=O)c3ccc(Cl)s3)cc21	+	n
CCOc1ccc(NC(=O)CSc2nc(=O)n(CCO)c3c2CCCC3)cc1	+	n
COc1ccc(C(=O)CSc2nc(CC(=O)Nc3ccc(-n4cnnn4)cc3)cs2)cc1	x	n
COc1ccc(NC(=O)Cn2nc(SC)c(S(=O)(=O)c3ccc(OC)cc3)c2N)cc1	n	x
Cc1ccc(NC(=O)CCSc2ccccc2)cc1N1CCCCC1=O	+	n
SMILES	GluA2 TARP mod	GIRK2 activator
C=CCn1c(SCC(=O)Nc2cc(Cl)ccc2OC)nc2sc3c(c2c1=O)CCC3	n	x
O=C(c1ccccc1)N1CCCc2ccc(NS(=O)(=O)c3ccc(Cl)s3)cc21	n	x
CCOc1ccc2ccccc2c1C(=O)NCC(O)Cc1ccccc1 (stereo not given)	+	n
COCCn1nc(-c2ccc3c(c2)OCO3)ccc1=O	+	n
CCn1c(SCc2nc(-c3ccc(OC)cc3OC)no2)nc2ccccc2c1=O	n	x
CC(C)NC(=O)CSc1nnc(N2CCN(c3ccc(F)cc3)CC2)s1	+	n
CC1CCN(CC(O)COCCOc2ccc(C(C)C)cc2)CC1 (stereo not given)	x	n
COc1ccc(C)cc1S(=O)(=O)Nc1ccc2c(c1)CCCN2S(=O)(=O)c1ccc(F)cc1	n	x
Cc1ccc2nc(NC(=O)c3ccc(=O)n(Cc4cccc(F)c4)n3)sc2c1	n	n
O=C(Nc1c2c(nn1-c1ccccc1)CS(=O)(=O)C2)C(=O)N1CCCC1	+	n
O=C(Cc1ccc(F)cc1)NCC(c1ccc(F)cc1)N1CCOCC1 (stereo not given)	n	x
O=c1ccc(-c2cccs2)nn1Cc1ccccc1	n	n
COc1ccc(-c2c(NC(=O)c3ccco3)sc3ccccc3c2=O)cc1OC	+	n
COC(=O)c1ccc(S(=O)(=O)N2CCCN(CCn3nc(C)cc3C)CC2)cc1	n	n
COc1ccc(Cl)cc1S(=O)(=O)NCC1CCN(c2ccccn2)CC1	n	n
COc1ccc(N2CCN(CCCn3c(C)c(C)n4c5c(=O)[nH]c(=O)n(C)c5nc34)CC2)cc1	+	x
Cc1ccc(Oc2cccc(C(=O)Nc3ccc(-c4cn5ccccc5n4)cc3)c2)nn1	x	n
Cc1ccc(S(=O)(=O)N2CCCc3ccc(NS(=O)(=O)c4ccc(F)cc4)cc32)cc1	+	n
COc1ccc(S(=O)(=O)c2c(C)cc(C)n(CC(=O)Nc3cc(OC)ccc3OC)c2=O)cc1	n	n
Cc1ccc2nc3c(cc(C(=O)N4CCCCC4)n3C)c(=O)n2c1	n	n
O=C(CCc1csc(NC(=O)c2ccc[nH]c2=O)n1)NCc1ccc(F)cc1	+	n
COc1cc(C2NC(=O)NC(O)(C(F)(F)F)C2C(C)=O)ccc1OCc1ccc(Cl)cc1 (stereo not given)	n	x
COc1cc(NC(=O)Nc2ccc(CN3CCN(C)CC3)cc2)cc(OC)c1OC	n	n
COc1ccc(N2CCN(CCn3c(C)c(C)n4c5c(=O)[nH]c(=O)n(C)c5nc34)CC2)cc1	n	x
COC(=O)NCC(O)Cc1ccccc1 (stereo not given)	n	n
SMILES	GluA2 TARP mod	GIRK2 activator
CCc1ccccc1NC(=O)Cn1c(=O)n(C2CC2)c(=O)c2nscc21	+	n
COc1ccc(OC)c(NC(=O)/C(C#N)=C/c2ccc(C(C)C)cc2)c1	n	n
COc1cc(OC)cc(-c2noc(CSc3n[nH]c(=O)c4cc(-c5cccs5)nn34)n2)c1	x	n
Cc1ccsc1C(O)CNC(=O)C1c2ccccc2Oc2ccccc21 (stereo not given)	+	n
CC(C)N1CCc2c(sc(NC(=O)c3ccc([N+](=O)[O-])cc3)c2-c2nc3ccccc3s2)C1	+	x
Cc1cccc(C)c1N1CCN(C(=O)c2ccc3c(c2)OCO3)CC1	+	x
CCOC(=O)NCc1nc2ccccc2n1Cc1c(F)cccc1Cl	n	x
Cc1cccn2c(=O)c(C=NCCO)c(NCc3ccco3)nc12	+	x
CCCNC(=O)CSc1nc(-c2ccccc2)[nH]c1S(=O)(=O)c1ccc(C)cc1	x	n
Cc1ccc(S(=O)(=O)N(C)CC(=O)NCCC(C)C)cc1	n	n
COc1ccc(C)cc1Nc1nc(C(=O)N2CCN(S(C)(=O)=O)CC2)cs1	n	n
Cc1cccc(OCC(=O)NCc2ccsc2)c1	x	n
O=C(Nc1nc2ncccc2cc1-c1ccccc1)C1CCCC1	n	n
CC(=O)c1ccc(NC(=O)CCCn2nc(-c3ccccc3)ccc2=O)cc1	n	n
Cn1c(=O)[nH]c(=O)c2c1nc(N1CCOCC1)n2CCCn1c(N2CCOCC2)nc2c1c(=O)[nH]c(=O)n2C	n	x
O=C(CCCS(=O)(=O)c1ccccc1)Nc1nc(-c2ccc3c(c2)OCO3)cs1	n	n
O=C(NCCOc1ccc(-c2cccs2)nn1)c1ccc(S(=O)(=O)N2CCCC2)cc1	n	n
CC(C)n1nccc1-c1nnc(NC(=O)c2cccc(Oc3ccccc3)c2)o1	n	n
O=C(NCC(O)(c1cccs1)C1CC1)C1(c2ccc(Cl)cc2)CCCC1 (stereo not given)	n	n
CN1CC(NC(=O)c2c(F)cccc2F)CC1=O (stereo not given)	x	n
COc1ccc(CCS(=O)(=O)NCC2CCN(C3CCCC3)CC2)cc1	+	n
O=C(CSc1ccc(NC(=O)c2ccco2)nn1)NCc1ccccc1Cl	+	n
COc1cc(OC)cc(C(=O)Nc2nnc(-c3ccc(Br)s3)o2)c1	+	n
